Where “and” joins values, the source holds several entries; their conditions need not be identical. Identical values can stand only once. In all, about 5,500 compounds went through this assay and about 2,000 (36%) were called active. Inconclusive results (about 18%) are left out. Cut-off read from the data, not from the text of the source: active = normalized growth mostly below about 0.91 (no sharp cut-off); inconclusive = no clear call, values can overlap the other calls; inactive = mostly above about 0.92. The list shows a part of the results.
Assay: chemical genetic growth profiling, strain panel (AID 1159580);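 note: tested at 20 µM; growth read once vehicle control cultures reached saturation at 30 °C; 1 = growth at the plate median or of vehicle wells; lower values mean less growth of the strain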
Conditions: growth OD

Measured: normalized growth

CC(=O)OCC(COC(C)=O)OC(C)=O
inactive: S. cerevisiae deletion strains, locus YAL013W, strain DEP1, stronger effect = lower value 1.01 | S. cerevisiae deletion strains, locus YBR021W, strain FUR4, stronger effect = lower value 1.02 | S. cerevisiae deletion strains, locus YBR229C, strain ROT2, stronger effect = lower value 1 | S. cerevisiae deletion strains, locus YCL029C, strain bik1, stronger effect = lower value 1.03 | S. cerevisiae deletion strains, locus YDL035C, strain GPR1, stronger effect = lower value 1.02 | S. cerevisiae deletion strains, locus YDL074C, strain BRE1, stronger effect = lower value 1.02 | S. cerevisiae deletion strains, locus YDL101C, strain DUN1, stronger effect = lower value 1.02 | S. cerevisiae deletion strains, locus YDL134C, strain PPH21, stronger effect = lower value 1.01 | S. cerevisiae deletion strains, locus YDL185W, strain tfp1, stronger effect = lower value 1.01 | S. cerevisiae deletion strains, locus YDL192W, strain arf1, stronger effect = lower value 1.02 | S. cerevisiae deletion strains, locus YDR101C, strain arx1, stronger effect = lower value 1 | S. cerevisiae deletion strains, locus YDR150W, strain NUM1, stronger effect = lower value 1.01 | S. cerevisiae deletion strains, locus YDR162C, strain NBP2, stronger effect = lower value 1.01 | S. cerevisiae deletion strains, locus YDR318W, strain mcm21, stronger effect = lower value 1.01 | S. cerevisiae deletion strains, locus YDR388W, stronger effect = lower value 1.01 | S. cerevisiae deletion strains, locus YDR502C, strain sam2, stronger effect = lower value 1 | S. cerevisiae deletion strains, locus YEL061C, strain CIN8, stronger effect = lower value 1.01 | S. cerevisiae deletion strains, locus YER110C, stronger effect = lower value 1.01 | S. cerevisiae deletion strains, locus YER155C, strain BEM2, stronger effect = lower value 0.999 | S. cerevisiae deletion strains, locus YER167W, strain BCK2, stronger effect = lower value 1.01 | S. cerevisiae deletion strains, locus YGL078C, strain dbp3, stronger effect = lower value 1.01 | S. cerevisiae deletion strains, locus YGL086W, strain mad1, stronger effect = lower value 1 | S. cerevisiae deletion strains, locus YGL248W, strain PDE1, stronger effect = lower value 1.01 | S. cerevisiae deletion strains, locus YGR078C, strain PAC10, stronger effect = lower value 1.02 | S. cerevisiae deletion strains, locus YGR135W, strain pre9, stronger effect = lower value 1.01 | S. cerevisiae deletion strains, locus YGR229C, strain SMI1, stronger effect = lower value 1.02 | S. cerevisiae deletion strains, locus YGR252W, strain gcn5, stronger effect = lower value 0.969 | S. cerevisiae deletion strains, locus YHR030C, strain SLT2, stronger effect = lower value 1.01 and 0.958 | S. cerevisiae deletion strains, locus YHR079C, strain IRE1 (second series), stronger effect = lower value 1.01 | S. cerevisiae deletion strains, locus YHR079C, strain IRE1, stronger effect = lower value 0.989 | S. cerevisiae deletion strains, locus YHR094C, strain hxt1, stronger effect = lower value 1.01 | S. cerevisiae deletion strains, locus YHR129C, strain ARP1, stronger effect = lower value 1.01 | S. cerevisiae deletion strains, locus YHR200W, strain rpn10, stronger effect = lower value 1.01 | S. cerevisiae deletion strains, locus YIL066C, strain RNR3, stronger effect = lower value 1.03 | S. cerevisiae deletion strains, locus YIL073C, strain SPO22, stronger effect = lower value 1.02 | S. cerevisiae deletion strains, locus YIL125W, strain kgd1, stronger effect = lower value 1 | S. cerevisiae deletion strains, locus YIR030C, strain dcg1, stronger effect = lower value 1.01 | S. cerevisiae deletion strains, locus YJL095W, strain BCK1, stronger effect = lower value 1.02 and 0.962 | S. cerevisiae deletion strains, locus YJL134W, strain LCB3, stronger effect = lower value 1.01 | S. cerevisiae deletion strains, locus YJL168C, strain set2, stronger effect = lower value 1.01 | S. cerevisiae deletion strains, locus YJL187C, strain SWE1 (second series), stronger effect = lower value 1.03 | S. cerevisiae deletion strains, locus YJR043C, strain POL32, stronger effect = lower value 1.02 | S. cerevisiae deletion strains, locus YJR066W, strain TOR1, stronger effect = lower value 0.936 | S. cerevisiae deletion strains, locus YJR075W, strain HOC1, stronger effect = lower value 1.03 | S. cerevisiae deletion strains, locus YKL009W, strain mrt4, stronger effect = lower value 1.02 | S. cerevisiae deletion strains, locus YKL068W, stronger effect = lower value 1 | S. cerevisiae deletion strains, locus YKL085W, strain MDH1 (second series), stronger effect = lower value 1.01 | S. cerevisiae deletion strains, locus YKL085W, strain MDH1, stronger effect = lower value 1.01 | S. cerevisiae deletion strains, locus YKL190W, strain CNB1, stronger effect = lower value 1.01 | S. cerevisiae deletion strains, locus YKR001C, strain vps1, stronger effect = lower value 1.02 | S. cerevisiae deletion strains, locus YLR039C, strain RIC1, stronger effect = lower value 0.991 | S. cerevisiae deletion strains, locus YLR058C, strain SHM2, stronger effect = lower value 1.01 | S. cerevisiae deletion strains, locus YLR102C, strain apc9, stronger effect = lower value 0.997 | S. cerevisiae deletion strains, locus YLR113W, strain HOG1, stronger effect = lower value 1 | S. cerevisiae deletion strains, locus YLR262C, strain YPT6, stronger effect = lower value 1.03 | S. cerevisiae deletion strains, locus YLR268W, strain sec22, stronger effect = lower value 1.03 | S. cerevisiae deletion strains, locus YLR330W, strain CHS5, stronger effect = lower value 1.02 | S. cerevisiae deletion strains, locus YLR342W, strain FKS1 (second series), stronger effect = lower value 1.01 | S. cerevisiae deletion strains, locus YLR371W, strain rom2, stronger effect = lower value 1.01 | S. cerevisiae deletion strains, locus YLR418C, strain cdc73, stronger effect = lower value 1.02 | S. cerevisiae deletion strains, locus YML016C, strain PPZ1, stronger effect = lower value 1.01 | S. cerevisiae deletion strains, locus YML032C, strain rad52, stronger effect = lower value 1.03 | S. cerevisiae deletion strains, locus YML124C, strain tub3, stronger effect = lower value 1 | S. cerevisiae deletion strains, locus YMR078C, strain ctf18, stronger effect = lower value 1.01 | S. cerevisiae deletion strains, locus YMR223W, strain ubp8, stronger effect = lower value 1 | S. cerevisiae deletion strains, locus YMR263W, strain SAP30, stronger effect = lower value 1.02 | S. cerevisiae deletion strains, locus YMR307W, strain GAS1, stronger effect = lower value 0.998 | S. cerevisiae deletion strains, locus YNL067W, strain RPL9B, stronger effect = lower value 1.03 | S. cerevisiae deletion strains, locus YNL128W, strain TEP1, stronger effect = lower value 1.02 | S. cerevisiae deletion strains, locus YNL153C, strain GIM3, stronger effect = lower value 1.02 | S. cerevisiae deletion strains, locus YNL183C, strain NPR1, stronger effect = lower value 0.949 | S. cerevisiae deletion strains, locus YNL233W, strain BNI4, stronger effect = lower value 1.01 | S. cerevisiae deletion strains, locus YNL250W, strain rad50, stronger effect = lower value 1 | S. cerevisiae deletion strains, locus YNL271C, strain bni1, stronger effect = lower value 1.02 | S. cerevisiae deletion strains, locus YNL298W, strain CLA4, stronger effect = lower value 1.02 | S. cerevisiae deletion strains, locus YNL307C, strain MCK1, stronger effect = lower value 1.01 | S. cerevisiae deletion strains, locus YNL322C, strain KRE1, stronger effect = lower value 1.01 | S. cerevisiae deletion strains, locus YNR052C, strain pop2, stronger effect = lower value 1.01 | S. cerevisiae deletion strains, locus YOL006C, strain TOP1, stronger effect = lower value 1.05 | S. cerevisiae deletion strains, locus YOL012C, strain htz1 1.07 | S. cerevisiae deletion strains, locus YOL147C, strain pex11, stronger effect = lower value 1.01 | S. cerevisiae deletion strains, locus YOR061W, strain CKA2, stronger effect = lower value 1.01 | S. cerevisiae deletion strains, locus YOR069W, strain VPS5, stronger effect = lower value 1.01 | S. cerevisiae deletion strains, locus YOR136W, strain idh2, stronger effect = lower value 1.01 | S. cerevisiae deletion strains, locus YOR144C, strain elg1, stronger effect = lower value 0.998 | S. cerevisiae deletion strains, locus YOR184W, strain ser1, stronger effect = lower value 1.02 | S. cerevisiae deletion strains, locus YOR231W, strain MKK1, stronger effect = lower value 0.993 | S. cerevisiae deletion strains, locus YOR316C, strain cot1, stronger effect = lower value 1.01 | S. cerevisiae deletion strains, locus YPL055C, strain LGE1, stronger effect = lower value 1.06 | S. cerevisiae deletion strains, locus YPL241C, strain CIN2, stronger effect = lower value 1.01 | S. cerevisiae deletion strains, locus YPL256C, strain CLN2, stronger effect = lower value 0.989 | S. cerevisiae deletion strains, locus YPR119W, strain clb2, stronger effect = lower value 1.01 | S. cerevisiae deletion strains, locus YPR141C, strain kar3, stronger effect = lower value 1.01 | S. cerevisiae deletion strains, locus YPR163C, strain tif3, stronger effect = lower value 1.02 | S. cerevisiae deletion strains, locus YPR167C, strain met16, stronger effect = lower value 1.01 | S. cerevisiae deletion strains, strain wtn01, stronger effect = lower value 1.04 | S. cerevisiae strains, strain wild type, stronger effect = lower value 1.02
